Measured values reported in PubChem BioAssay (NCATS).
Records with an inconclusive call do not appear. Values without a mark were called inactive. Calls come from the whole dose curve; as a rule, active = well fitted inhibition curve with a large enough effect; inconclusive = small, poorly fitted or top-dose-only effect; inactive = no such curve, though single readings can be large or run the other way.

Test: NS1 protein of Zika virus - qHTS assay to identify small molecule inhibitors in human HEK 293 cells (AID 1347053);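 note: plate controls were infected untreated cells for no effect and uninfected cells for full effect; nearly all actives have a fitted effect of over 55% in size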
Settings: HEK293 ZIKV MR766 infection, NS1 TR-FRET, 24 h; series mostly up to 46.1 µM; activity change, negative = inhibition: at the top concentration
Summary of the method: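 HEK 293; 20 h pre-culture, 37 C/5% CO2; cpd 1 h pre-infection; ZIKV MR766, MOI = 0.5, 24 h, 37 C; TR-FRET NS1 readout (two anti-NS1 Abs); norm. to no-virus vs infected.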
In the case of `NCCC1CCCC(CCN)N1` (stereo not given), the “activity change, negative = inhibition” value is reported as -4.16%. In the case of `COc1ccc(CCn2nnnc2C2(c3ccc(C)cc3)CC2)cc1`, the “activity change, negative = inhibition” value is reported as -14.9%. In the case of `O=c1[nH]c2cc(Cl)ccc2c(O)c1-c1ccc(Oc2ccccc2)cc1`, the “activity change, negative = inhibition” value is reported as 6.19%. With `C=CC1(C)CC(=O)C2(O)C(C)(O1)C(OC(C)=O)C(O)C1C(C)(C)CCC(O)C12C` (stereo not given) the “activity change, negative = inhibition” value was -17.2%. With `NCCCCN` the “activity change, negative = inhibition” value was 0.466%. In the case of `CCCc1c(OCCCOc2ccc(OCC(=O)O)cc2)ccc(C(C)=O)c1O`, the “activity change, negative = inhibition” value is reported as -5.55%. For `C=CC[C@H](N)C(=O)O`, the “activity change, negative = inhibition” value was 9.88%. With `Nc1ncnc2c1ncn2C1CCCC1` the “activity change, negative = inhibition” value was 1.75%. With `Cc1nc(N=Nc2ccc(C(=O)O)cc2)c(COP(=O)(O)O)c(C=O)c1O` the “activity change, negative = inhibition” value was -15.2%. In the case of `COc1ccc2c(c1)c(CC(=O)O)c(C)n2C(=O)c1ccccc1`, the “activity change, negative = inhibition” value is reported as -17.2%. For `CCCOC(=O)c1c(-c2ccccc2)nc(CC)c(C(=O)SCC)c1CCC`, the “activity change, negative = inhibition” value was 6.76%. For `CCCCCCCCCCC(C)(C)C(=O)Nc1c(OC)cc(OC)cc1OC`, the “activity change, negative = inhibition” value was 0.935%. In the case of `CCCC[C@@]1(C2CCCC2)Cc2cc(OCC(=O)O)c(Cl)c(Cl)c2C1=O`, the “activity change, negative = inhibition” value is reported as -3.68%. With `C/C(=C\c1ccc(C(=O)O)cc1)c1ccc2c(c1)C(C)(C)CCC2(C)C` the “activity change, negative = inhibition” value was -0.977%. For `Nc1ncnc2c1nc(Br)n2C1OC2COP(=O)(O)O[C@@H]2C1O` (stereo not given in full), the “activity change, negative = inhibition” value was 5.64%. With `O=C(O)CCC/C=C\C[C@@H]1[C@@H](/C=C/[C@H](O)C2Cc3ccccc3C2)[C@@H](F)C[C@@H]1O` the “activity change, negative = inhibition” value was -15.8%. With `O=C(O)C1CN(CCCP(=O)(O)O)CCN1` (stereo not given) the “activity change, negative = inhibition” value was 1.56%. With `N=C(N)c1ccccc1` the “activity change, negative = inhibition” value was 0.621%. With `Brc1c(Br)c(Br)c2[nH]cnc2c1Br` the “activity change, negative = inhibition” value was -4.02%. With `Cc1nc2n(c(=O)c1CCN1CCC(c3noc4cc(F)ccc34)CC1)CCCC2O` (stereo not given) the “activity change, negative = inhibition” value was -8.56%.
